Key:
Type in all cases: functional
[1] = system: Plasmodium falciparum; assay: GSK_TCMDC: Inhibition of Plasmodium falciparum 3D7 in whole red blood cells, using parasite LDH activity as an index of growth. Test compounds present at 2uM
[2] = system: Plasmodium falciparum; assay: GSK_TCMDC: Inhibition of Plasmodium falciparum Dd2 in whole red blood cells, using parasite LDH activity as an index of growth. Test compounds present at 2uM
[3] = system: HepG2; assay: GSK_TCMDC: Percent inhibition of human HepG2 cell line. Test compounds present at 10uM.

SMILES | Inhibition [1] | Inhibition [2] | Inhibition [3]
O=C(/C=C/c1ccc(-c2nc3cc(F)c(F)cc3[nH]2)cc1)NCc1ccc(Cl)c(Cl)c1 | 100% | 24% | 14%
COc1ccc(-c2ccc(CNC(=O)c3ccc(C#N)cc3)c(F)c2)cc1CN1CCCN(C)CC1.O=C(O)C(F)(F)F | 90% | 1% | 6%
O=C(N[C@@H](CC1CCCCC1)C(=O)NCc1cccc2ccccc12)c1ccc(O)c(-c2ccc(Cl)c(Cl)c2)c1 | 97% | 99% | 0%
COc1ccccc1CCNc1nc(C)cc(NCCC(=O)Nc2ccccc2)n1.O=C(O)C(F)(F)F | 100% | 24% | 7%
Cc1c(O)cccc1Nc1ccnc2ccc(C(F)(F)F)cc12.Cl | 96% | 51% | 0%
CC[C@H](NC(=O)c1c(CN2CCC(N3CCCCC3)CC2)c(-c2ccccc2)nc2c(Cl)c(O)ccc12)c1ccccc1.Cl | 100% | 66% | 0%
CC(C)NCc1ccc(-c2ccc(NS(=O)(=O)c3cccc4cccnc34)cc2)cc1.O=C(O)C(F)(F)F | 90% | 45% | 27%
COc1cccc(C2CCN(CCN3CCC(CNC(=O)c4ccc(-c5ccc(C(F)(F)F)cc5)cc4)CC3)CC2)c1 | 100% | 42% | 41%
CNC(=N)c1ccc(NC(=O)c2ccc(C(=O)Nc3ccc(C(=N)NC)cc3)cc2)cc1.Cl | 96% | 91% | 6%
CC1(C)NC(N)=NC(=N)N1OCc1nc(N)nc(Nc2ccccc2)n1 | 98% | 0% | 3%
O=C(Nc1cccc(-c2ccc(-c3nc4cc(C(F)(F)F)ccc4[nH]3)cc2)c1)Nc1ccc(Cl)c(Cl)c1 | 100% | 51% | 93%
Cc1ccc(CN2CCC(Oc3cccc(NC(=O)c4ccc(C(F)(F)F)cc4)c3)CC2)cc1.O=C(O)C(F)(F)F | 92% | 15% | 37%
Cc1cccc2nc(-c3ccc(-c4ccc(NC(=O)C5CCN(C)CC5)cc4)cc3)[nH]c12 | 100% | 92% | 28%
CC(C)CC1c2[nH]c3ccccc3c2CCN1C(=O)CCc1ccccc1 (stereo not drawn) | 92% | 82% | 0%
O=C(Nc1nc(-c2ccccn2)cs1)c1ccc(S(=O)(=O)N2CCc3ccccc32)cc1 | 89% | 15% | 47%
CS(=O)(=O)c1ccc2c(c1)CCN(CCC1CCC(NC(=O)C(=Cc3cccc(C#N)c3)c3ccc(-c4ccccc4)cc3)CC1)CC2 (stereo not drawn) | 99% | 13% | 24%
CC(C)(C)c1ccc(NC(=O)c2ccc(CN3CCCN(Cc4cccc(F)c4)CC3)cc2)cc1.O=C(O)C(F)(F)F | 90% | 8% | 51%
COc1ccc(CN2CCCN(Cc3cccc(NC(=O)c4ccc(Cl)c(Cl)c4)c3)CC2)cc1.O=C(O)C(F)(F)F | 86% | 19% | 38%
COc1cccc2cc(C(=O)N[C@@H](CC(C)C)C(=O)N[C@H](C=NNC(=O)OC(C)(C)C)Cc3ccccc3)oc12 | 99% | 88% | 11%
COc1cc(C)nc2ccc(NC(=O)Nc3cccc4ccccc34)cc12 | 91% | 48% | 27%
Cl.O=C(/C=C/c1ccc(F)cc1)NC1CCC(CCN2CCCN(c3ccc(C(F)(F)F)cn3)CC2)CC1 (stereo not drawn) | 97% | 13% | 29%
O=c1cc(NCC2(CNCc3cn(Cc4ccccc4)c4ccccc34)CCCCC2)[nH]c2ccccc12 | 100% | 56% | 27%
CC1(C)CC(NCCCCCCCOc2ccc(OCc3ccccc3)cc2)CC(C)(C)N1.Cl | 100% | 73% | 99%

SMILES | Inhibition [1] | Inhibition [2] | Inhibition [3]
CC(C)Cc1cn(-c2nc(C(=N)N)cs2)c2cc(Cl)ccc12 | 100% | 98% | 98%
N#Cc1cccc(C(=O)Nc2ccc(-c3nc4ccccc4[nH]3)cc2)c1 | 91% | 38% | 33%
CC1=C(C(=O)Nc2cc3cn[nH]c3cc2F)C(c2cccc(NS(C)(=O)=O)c2)CC(=O)N1 (stereo not drawn) | 96% | 97% | 0%
O=C(c1cccc(-c2ccc(-c3nc4cc(F)ccc4[nH]3)s2)c1)N1CCCCC1CN1CCC(O)C1 (stereo not drawn) | 100% | 85% | 23%
COc1ccc(CCNCCCCCCNCCc2cccc([N+](=O)[O-])c2)cc1OC.Cl | 93% | 0% | 13%
CO/C(=C\C=C\c1cc2cc(Cl)c(Cl)cc2[nH]1)C(=O)NCCCN1CCN(c2cccc(OC)c2)CC1 | 100% | 93% | 61%
CCNc1cc(C(=O)N[C@@H](Cc2ccc(F)c(F)c2)[C@H](O)CNCc2cccc(OC)c2)cc(N2CCCCS2(=O)=O)c1.Cl | 99% | 85% | 4%
O=C(Nc1ccc(C(F)(F)F)cc1)NC1CCN(c2ccnc3cc(Cl)ccc23)C1.O=C(O)C(F)(F)F (stereo not drawn) | 100% | 99% | 20%
COc1ccc(NC(=O)Nc2cccc(-c3cccc(-c4nc5ccccc5[nH]4)c3)c2)cc1 | 100% | 41% | 41%
OC(CNCCCc1ccccc1)c1cc(OCc2ccccc2)cc(OCc2ccccc2)c1 (stereo not drawn) | 93% | 85% | 8%
COc1ccc(OC)c2c1CCN(CCN1CCC(C(=O)Nc3ccc(C(=O)Nc4ccc(Cl)cc4)cc3)CC1)C2 | 100% | 100% | 25%
Cl.c1ccc(Oc2cccc(Nc3ccnc4ccccc34)c2)cc1 | 95% | 14% | 48%
c1ccc(Oc2ccc(Nc3ccnc4cc(-c5cccc(CNCCN6CCOCC6)c5)ccc34)cc2)cc1 | 100% | 98% | 12%
COc1cc(NCC(CN)Cc2ccc3c(c2)OCO3)nc2ccccc12.Cl (stereo not drawn) | 94% | 6% | 41%
COc1ccc2nccc([C@@H](O)CN3CCC(NC(=O)COc4nc(SCc5ccc(F)cc5)nc5c4CCC5)CC3)c2c1 | 96% | 78% | 29%
COc1cc2nc(NCc3cccc(CNC(=O)c4ccc(-c5ccc(C(C)=O)cc5)cc4)c3)nc(N)c2cc1OC.O=C(O)C(F)(F)F | 100% | 72% | 32%
N=C(N)Nc1nc(CCCCCCCCc2csc(NC(=N)N)n2)cs1 | 100% | 28% | 27%
Cc1[nH]cnc1CSCCNC(=N)NCCCCCCCCNC(=N)NCCSCc1nc[nH]c1C.Cl | 96% | 95% | 24%
O=C(NCCCCCN1CCC(c2c[nH]c3ccccc23)CC1)Nc1ccc(Cl)cc1Cl | 99% | 15% | 71%
COc1ccc(Cc2c(C)nc3nc(N)nc(N)c3c2C)cc1.Cl | 93% | 2% | 61%
Cc1ccc2nc(N(CCCn3ccnc3)C(=O)C=Cc3cccs3)sc2c1.Cl | 100% | 57% | 22%
CCOC(=O)N(C)/N=C/[C@H](CCc1ccccc1)NC(=O)[C@H](CC(C)C)NC(=O)c1cc2cccc(OC)c2o1 | 86% | 70% | 2%
Cc1nc2c(c([O-])c1Cl)-c1ccc(Oc3cccc(C(F)(F)F)c3)cc1C2=O.[Na+] | 94% | 95% | 25%

— ChEMBL document CHEMBL1157539, “Thousands of chemical starting points for antimalarial lead identification” (Nature, 2010)
